Source: PubChem BioAssay (EPA / NIEHS)
Several values for one entry are separate records, joined by “and”; a condition that tells them apart may be missing. Equal entries are not always repeated. Where a structure was tested more than once in an assay, its records may differ in their call. Activity calls are given as the source filed them. Rule for the calls: active = hit-call score of the fitted dose curve at least 0.9, where 1 is the maximum; inactive = score below 0.9.

Assays:
[1] = ATG_GRE_CIS: Attagene CIS-FACTORIAL HepG2 Assay for human Glucocorticoid Response Elements (GRE) (AID 2282947); conditions: HepG2 GRE cis-reporter, Attagene multiplex mRNA; actives raise or lower the signal
Outline: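 Read-out: fluorescent reporter-transcript fragments separated by capillary electrophoresis after RT-PCR. Transiently transfected HepG2 cells carrying cis-element-driven reporter units were dosed for 24 h; gain or loss of signal fitted against DMSO control.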

[2] = ATG_ISRE_CIS: Attagene CIS-FACTORIAL HepG2 Assay for human Interferon Regulatory Factor 1 (IRF1) binding to an Interferon-Stimulated Response Element (ISRE) (AID 2282948); conditions: HepG2 ISRE cis-reporter (Attagene), mRNA transcription readout; actives raise or lower the signal
Outline: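 Multiplexed mRNA reporter readout in human liver HepG2 cells: cis-element-driven reporters transfected, compound added for 24 h, transcripts amplified, fluorescently labelled and sized by capillary electrophoresis; curve fitting bidirectional against DMSO.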

[3] = ATG_M_32_CIS: Attagene CIS-FACTORIAL HepG2 Assay for M32 Transcription Factor (Internal Marker) (AID 2282949); conditions: HepG2 Attagene cis-factorial M32 reporter, mRNA; actives raise or lower the signal;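 note: background control marker of the multiplexed CIS panel rather than a real target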
Outline: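 Transient MRTU transfection of HepG2; 24 h compound treatment; TriZol RNA, oligo(dT) RT, reporter PCR, 6-FAM primer extension, HpaI cut, CE. Gain/loss of signal vs DMSO.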

[4] = ATG_M_06_CIS: Attagene CIS-FACTORIAL HepG2 Assay for M06 Transcription Factor (Internal Marker) (AID 2282950); conditions: HepG2 Attagene CIS-FACTORIAL M06 internal marker reporter; actives raise or lower the signal
Outline: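 Cells (HepG2, transiently carrying cis-driven reporter units) receive chemical for 24 h before RNA isolation. Reporter cDNA is PCR-amplified, FAM-labelled by primer extension, HpaI-digested and sized on a capillary analyser.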

[5] = biological target: Hypoxia-inducible factor 1-alpha (Homo sapiens) (UniProt Q16665); assay: ATG_HIF1a_CIS: Attagene CIS-FACTORIAL HepG2 Assay for human Hypoxia Inducible Factor 1 (HIF1A) (AID 2282951); conditions: HepG2 Attagene cis-factorial HIF1a reporter transcription; actives raise or lower the signal
Outline: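 Endogenous-TF cis reporter readout, human HepG2 cells, 24 h incubation; mRNA detected via RT-PCR and capillary electrophoresis fluorescence; DMSO-normalised bidirectional fitting.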

[6] = biological target: Hepatocyte nuclear factor 6 (Homo sapiens) (UniProt Q9UBC0); assay: ATG_HNF6_CIS: Attagene CIS-FACTORIAL HepG2 Assay for human Hepatocyte Nuclear Factor 6 (HNF6) (AID 2282952); conditions: HepG2 Attagene cis-factorial HNF6 reporter transcription; actives raise or lower the signal
Outline: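 Endogenous transcription factor activity in human HepG2 liver cells was captured through cis-regulated reporter constructs. After 24 h treatment, reporter mRNA was measured by RT-PCR with capillary electrophoresis, and activity was fitted in both directions relative to DMSO.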

[7] = biological target: Heat shock factor protein 1 (Homo sapiens) (UniProt Q00613); assay: ATG_HSE_CIS: Attagene CIS-FACTORIAL HepG2 Assay for human Heat Shock Transcription Factor 1 (HSE) (AID 2282953); conditions: HepG2 HSE cis-reporter, Attagene RNA transcription; actives raise or lower the signal
Outline: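 Liver-derived HepG2 cells carry transiently introduced multiple reporter units governed by cis promoters. Reporter RNA measured 24 h post-dose through reverse transcription, PCR amplification, fluorescent labelling and capillary electrophoresis, normalised to DMSO.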

[8] = ATG_MRE_CIS: Attagene CIS-FACTORIAL HepG2 Assay for human Metal Responsive Element (MRE) (AID 2282954); conditions: HepG2 MRE cis-reporter transcription, Attagene multiplex; actives raise or lower the signal
Outline: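 RT-PCR/capillary electrophoresis readout of reporter mRNA, 24 h post-dosing, in HepG2 cells transfected with multiplexed cis-regulated reporter constructs. Gain or loss of signal fitted bidirectionally against DMSO baseline.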

[9] = ATG_PBREM_CIS: Attagene CIS-FACTORIAL HepG2 Assay for human Phenobarbital-responsive Enhancer Module (PBREM) (AID 2282955); conditions: HepG2 PBREM cis-reporter, Attagene multiplexed transcription; actives raise or lower the signal
Outline: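 Readout: reporter mRNA, fluorescent RT-PCR fragments separated by capillary electrophoresis. System: HepG2 transiently transfected with cis-regulated reporter units. Exposure: 24 h. Analysis: bidirectional, DMSO baseline.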

[10] = ATG_PXRE_CIS: Attagene CIS-FACTORIAL HepG2 Assay for human Pregnane X Receptor Element (PXRE) (AID 2282957); conditions: HepG2 Attagene CIS-FACTORIAL PXRE reporter, mRNA; actives raise or lower the signal
Outline: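 Endogenous transcription factor activity in HepG2 was gauged through induction of reporter mRNA driven by a cis-regulating promoter element, sampled 24 h post-treatment. Activity was fitted in both directions against DMSO negative control.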

[11] = ATG_PPRE_CIS: Attagene CIS-FACTORIAL HepG2 Assay for human Peroxisome Proliferator-activated Response Element (PPRE) (AID 2282958); conditions: HepG2 PPRE cis-element reporter, Attagene transcription factor profiling; actives raise or lower the signal
Outline: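 After human HepG2 hepatoma cells were transiently transfected with cis-promoter reporter constructs, they were exposed to test chemicals for 24 hours. Reporter RNA was then reverse-transcribed, PCR-amplified, FAM-labeled, HpaI-digested and quantified by capillary electrophoresis.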

[12] = ATG_RORE_CIS: Attagene CIS-FACTORIAL HepG2 Assay for human RAR-related Orphan Receptor Element (RORE) (AID 2282959); conditions: HepG2 Attagene cis-factorial RORE reporter, mRNA; actives raise or lower the signal
Outline: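 Measured here: transcript induction of a cis-regulated reporter in HepG2 cells transiently transfected via FuGene 6. After 24 h, RNA was processed by RT-PCR and fluorescent capillary electrophoresis; DMSO defined baseline activity.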

[13] = ATG_Sox_CIS: Attagene CIS-FACTORIAL HepG2 Assay for human SRY-box transcription factor (SOX) (AID 2282960); conditions: HepG2 Attagene cis-factorial SOX reporter, mRNA; actives raise or lower the signal
Outline: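 Using transiently transfected HepG2 cells, reporter transcription driven by cis elements was assessed 24 h after dosing. Signal was fluorescence of capillary-separated RT-PCR products, with DMSO defining baseline activity.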

[14] = biological target: Transcription factor Sp1 (Homo sapiens) (UniProt P08047); assay: ATG_Sp1_CIS: Attagene CIS-FACTORIAL HepG2 Assay for human Specificity Protein 1 (Sp1) (AID 2282961); conditions: HepG2 Sp1 cis-reporter transcription, actives raise or lower the signal
Outline: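 After transient transfection of HepG2 cells with cis-promoter reporter units and 24 h chemical treatment, reporter transcripts were quantified by RT-PCR and capillary electrophoresis fluorescence. Gain- and loss-of-signal fitted against DMSO.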

[15] = ATG_SREBP_CIS: Attagene CIS-FACTORIAL HepG2 Assay for human Sterol Regulatory Element Binding (SREBP) (AID 2282962); conditions: HepG2 Attagene cis-factorial SREBP reporter, mRNA; actives raise or lower the signal
Outline: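 Endogenous factor activity is measured in HepG2 through multiplexed reporter units under cis-element control. Following a 24 h incubation, reporter transcripts are reverse-transcribed, PCR-amplified and sized by capillary electrophoresis; activity is fitted in both directions relative to DMSO.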

[16] = ATG_TA_CIS: Attagene CIS-FACTORIAL HepG2 Assay for human TA Basal Promoter (AID 2282964); conditions: HepG2 Attagene CIS-factorial TA basal promoter reporter; actives raise or lower the signal
Outline: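 Background internal-marker endpoint from a 52-component HepG2 cis-reporter panel. Cells treated 24 h; reporter transcripts quantified via RT-PCR and CE fluorescence against DMSO baseline.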

[17] = ATG_TCF_b_cat_CIS: Attagene CIS-FACTORIAL HepG2 Assay for human T-Cell-Factor with beta-catenin (TCF/b-cat) (AID 2282965); conditions: HepG2 TCF/beta-catenin cis-reporter transcription, actives raise or lower the signal
Outline: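 HepG2, transient MRTU transfection, cis-element-driven reporters (endogenous TFs). 24 h compound exposure. Readout: reporter mRNA by RT-PCR + 6-FAM primer extension, HpaI digest, capillary electrophoresis. Gain/loss fit vs DMSO baseline.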

[18] = biological target: Paired box protein Pax-6 (Homo sapiens) (UniProt P26367); assay: ATG_Pax6_CIS: Attagene CIS-FACTORIAL HepG2 Assay for human Paired Box 6 (PAX6) (AID 2282956); conditions: HepG2 CIS-FACTORIAL PAX6 reporter transcription, RNA readout; actives raise or lower the signal
Outline: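 Fluorescent RT-PCR products separated by capillary electrophoresis report PAX6-linked promoter mRNA in HepG2 cells 24 h post-dose. Curves fitted bidirectionally, DMSO as negative control.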

[19] = ATG_TAL_CIS: Attagene CIS-FACTORIAL HepG2 Assay for human TAL Basal Promoter (AID 2282966); conditions: HepG2 Attagene cis-factorial TAL promoter reporter; actives raise or lower the signal;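 note: background control endpoint measuring basal TAL promoter reporter mRNA not a specific factor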
Outline: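 Endogenous transcription-factor activity is sensed in HepG2 cells through transfected cis-promoter reporter constructs. After 24 h dosing, reporter transcripts are quantified by RT-PCR and capillary electrophoresis. Gain or loss of signal is fitted relative to DMSO.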

Sequence of Hypoxia-inducible factor 1-alpha (Homo sapiens) (Q16665 whole entry, looked up): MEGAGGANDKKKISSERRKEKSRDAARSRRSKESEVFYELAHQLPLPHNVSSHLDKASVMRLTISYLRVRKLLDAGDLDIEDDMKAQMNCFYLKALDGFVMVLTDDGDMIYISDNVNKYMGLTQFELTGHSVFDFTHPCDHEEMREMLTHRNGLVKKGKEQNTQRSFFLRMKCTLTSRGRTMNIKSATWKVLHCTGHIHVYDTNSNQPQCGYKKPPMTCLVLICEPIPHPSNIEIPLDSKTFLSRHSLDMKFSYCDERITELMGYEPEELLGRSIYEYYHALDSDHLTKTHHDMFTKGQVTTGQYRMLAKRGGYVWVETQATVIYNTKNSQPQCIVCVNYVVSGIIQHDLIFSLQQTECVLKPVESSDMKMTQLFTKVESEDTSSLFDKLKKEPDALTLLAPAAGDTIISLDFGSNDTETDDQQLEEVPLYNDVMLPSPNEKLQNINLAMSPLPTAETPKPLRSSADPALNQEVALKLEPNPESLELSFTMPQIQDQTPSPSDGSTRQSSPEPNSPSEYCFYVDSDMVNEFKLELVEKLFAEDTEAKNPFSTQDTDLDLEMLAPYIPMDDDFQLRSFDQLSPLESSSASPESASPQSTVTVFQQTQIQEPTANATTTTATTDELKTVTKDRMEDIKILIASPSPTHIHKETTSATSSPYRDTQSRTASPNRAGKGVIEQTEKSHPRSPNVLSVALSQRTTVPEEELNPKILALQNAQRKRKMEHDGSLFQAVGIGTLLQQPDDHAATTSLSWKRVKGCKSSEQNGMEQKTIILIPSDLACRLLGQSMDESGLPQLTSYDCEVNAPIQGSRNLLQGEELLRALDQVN
Sequence of Heat shock factor protein 1 (Homo sapiens) (Q00613 whole entry, looked up): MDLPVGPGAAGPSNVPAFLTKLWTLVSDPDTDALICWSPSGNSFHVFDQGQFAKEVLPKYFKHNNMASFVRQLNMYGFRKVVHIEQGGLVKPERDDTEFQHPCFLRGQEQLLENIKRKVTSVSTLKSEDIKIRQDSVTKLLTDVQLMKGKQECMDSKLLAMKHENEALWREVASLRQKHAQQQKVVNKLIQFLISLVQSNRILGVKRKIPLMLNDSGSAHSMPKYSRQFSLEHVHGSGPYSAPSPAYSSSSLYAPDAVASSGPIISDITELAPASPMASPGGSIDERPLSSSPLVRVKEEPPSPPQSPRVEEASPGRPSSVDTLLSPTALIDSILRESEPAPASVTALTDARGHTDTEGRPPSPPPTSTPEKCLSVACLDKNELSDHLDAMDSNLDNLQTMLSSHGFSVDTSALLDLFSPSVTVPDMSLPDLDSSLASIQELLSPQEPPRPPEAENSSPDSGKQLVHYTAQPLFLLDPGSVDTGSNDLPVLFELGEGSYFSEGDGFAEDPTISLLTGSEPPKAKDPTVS
Sequence of Paired box protein Pax-6 (Homo sapiens) (P26367 whole entry, looked up): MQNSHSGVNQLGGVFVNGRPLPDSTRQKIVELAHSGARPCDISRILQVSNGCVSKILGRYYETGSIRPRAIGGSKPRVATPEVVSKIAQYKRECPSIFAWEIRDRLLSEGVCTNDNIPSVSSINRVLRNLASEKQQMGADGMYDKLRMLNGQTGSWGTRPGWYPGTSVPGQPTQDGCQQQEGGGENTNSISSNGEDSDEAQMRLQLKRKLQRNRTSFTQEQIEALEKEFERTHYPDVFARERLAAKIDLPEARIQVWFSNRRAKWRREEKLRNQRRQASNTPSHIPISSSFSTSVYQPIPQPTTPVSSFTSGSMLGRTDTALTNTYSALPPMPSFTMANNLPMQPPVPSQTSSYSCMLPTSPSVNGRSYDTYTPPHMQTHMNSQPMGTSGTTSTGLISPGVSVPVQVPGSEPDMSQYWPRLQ
Sequence of Hepatocyte nuclear factor 6 (Homo sapiens) (Q9UBC0 whole entry, looked up): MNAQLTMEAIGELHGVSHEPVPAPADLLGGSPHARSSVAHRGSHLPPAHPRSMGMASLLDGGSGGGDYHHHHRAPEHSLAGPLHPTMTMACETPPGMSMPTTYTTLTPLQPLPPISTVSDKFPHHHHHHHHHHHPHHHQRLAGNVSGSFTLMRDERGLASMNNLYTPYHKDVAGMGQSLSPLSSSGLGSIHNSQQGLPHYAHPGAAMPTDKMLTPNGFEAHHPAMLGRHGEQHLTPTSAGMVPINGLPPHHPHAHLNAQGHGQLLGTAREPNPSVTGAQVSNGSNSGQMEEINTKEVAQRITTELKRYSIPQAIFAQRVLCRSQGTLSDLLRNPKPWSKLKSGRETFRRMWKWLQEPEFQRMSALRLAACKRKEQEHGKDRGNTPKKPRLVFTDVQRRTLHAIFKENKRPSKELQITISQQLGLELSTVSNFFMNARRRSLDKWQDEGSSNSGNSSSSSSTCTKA
Sequence of Transcription factor Sp1 (Homo sapiens) (P08047 whole entry, looked up): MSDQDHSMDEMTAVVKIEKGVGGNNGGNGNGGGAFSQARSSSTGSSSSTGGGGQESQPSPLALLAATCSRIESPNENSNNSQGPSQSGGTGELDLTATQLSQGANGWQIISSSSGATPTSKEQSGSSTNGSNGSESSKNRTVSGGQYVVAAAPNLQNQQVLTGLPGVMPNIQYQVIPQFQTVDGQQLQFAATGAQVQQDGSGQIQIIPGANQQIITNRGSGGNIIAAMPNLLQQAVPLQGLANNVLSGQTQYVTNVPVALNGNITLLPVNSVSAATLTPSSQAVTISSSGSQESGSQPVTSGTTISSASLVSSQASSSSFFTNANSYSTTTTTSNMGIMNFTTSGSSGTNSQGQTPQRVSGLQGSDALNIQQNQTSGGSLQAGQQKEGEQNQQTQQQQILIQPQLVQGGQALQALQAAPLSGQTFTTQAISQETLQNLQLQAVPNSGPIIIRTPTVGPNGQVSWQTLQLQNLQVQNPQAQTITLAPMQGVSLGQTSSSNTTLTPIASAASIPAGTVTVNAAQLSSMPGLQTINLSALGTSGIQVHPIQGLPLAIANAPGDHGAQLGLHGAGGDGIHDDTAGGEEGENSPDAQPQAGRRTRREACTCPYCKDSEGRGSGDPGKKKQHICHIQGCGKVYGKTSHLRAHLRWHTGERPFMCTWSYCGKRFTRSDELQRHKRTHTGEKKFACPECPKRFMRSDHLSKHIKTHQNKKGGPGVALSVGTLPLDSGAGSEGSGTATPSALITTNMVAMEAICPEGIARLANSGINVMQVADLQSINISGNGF

CCC(O)=C1C(=O)CC(C(=O)O)CC1=O (stereo not drawn)
outcome [1]: inactive
outcome [2]: inactive
outcome [3]: inactive
outcome [4]: inactive
outcome [5]: inactive
outcome [6]: inactive
outcome [7]: inactive
outcome [8]: inactive
outcome [9]: inactive
outcome [10]: inactive
outcome [11]: inactive
outcome [12]: inactive
outcome [13]: inactive
outcome [14]: inactive
outcome [15]: inactive
outcome [16]: inactive
outcome [17]: inactive

C[C@]12CC[C@@H]3c4ccc(O)cc4C[C@@H](CCCCCCCCCS(=O)CCCC(F)(F)C(F)(F)F)[C@H]3[C@@H]1CC[C@@H]2O (stereo partly drawn)
outcome [1]: inactive
outcome [2]: inactive
outcome [3]: inactive
outcome [4]: inactive
outcome [5]: inactive
outcome [6]: inactive
outcome [7]: inactive
AC50 [8]: 1.39 µM (active)
outcome [8]: inactive
AC50 [9]: 0.376 µM (active)
outcome [9]: inactive
outcome [18]: inactive
AC50 [10]: 363 nM (active) [middle of 4 runs]
outcome [11]: inactive
outcome [12]: inactive
outcome [13]: inactive
outcome [14]: inactive
outcome [15]: inactive
outcome [16]: inactive
outcome [17]: inactive

N[C@@H](Cc1cc(I)c(Oc2ccc(O)c(I)c2)c(I)c1)C(=O)O
outcome [1]: inactive
outcome [2]: inactive
outcome [3]: inactive
outcome [4]: inactive
AC50 [5]: 16.3 µM (active) and 19.5 µM (active) and 1.93 µM (active)
outcome [5]: inactive
outcome [6]: inactive
AC50 [7]: 107 µM (active) and 160 µM (active)
outcome [7]: inactive
AC50 [8]: 50.6 µM (active) and 23.7 µM (active) and 94 µM (active)
outcome [8]: inactive
AC50 [9]: 24.4 µM (active)
outcome [9]: inactive
outcome [18]: inactive
AC50 [11]: 13 µM (active) and 22.3 µM (active)
outcome [11]: inactive
outcome [12]: inactive
outcome [13]: inactive
outcome [14]: inactive
outcome [15]: inactive
outcome [16]: inactive
AC50 [17]: 41.6 µM (active) and 24.3 µM (active)
outcome [17]: inactive
outcome [19]: inactive

CCSC(=O)N(CC(C)C)CC(C)C
outcome [1]: inactive
outcome [2]: inactive
outcome [4]: inactive
outcome [5]: inactive
outcome [6]: inactive
outcome [7]: inactive
outcome [8]: inactive
outcome [9]: inactive
outcome [18]: inactive
outcome [10]: inactive
outcome [11]: inactive
outcome [12]: inactive
outcome [13]: inactive
outcome [14]: inactive
outcome [15]: inactive
outcome [16]: inactive
outcome [17]: inactive
